Results on 5 molecules are retold here after PubChem BioAssay.

One test has as its target Albumin (Bos taurus) (UniProt P02769). In words: compounds binding labelled BSA control protein – biochemical, small-molecule microarray, Alexa647 label, 635/667 nm fluorescence, artefact control for SMM control protein annotation, profiling panel (AID 1118).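 Also: score merges 667 nm emission intensity and signal-to-noise per printed compound spot.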 The conditions noted are these: BSA-A647 binding, fluorescence 635 nm, higher = more signal.
The nature of test [1]: probe aXIP binding to arrayed compounds – biochemical, NeuroSMM set, 635/667 nm fluorescence, primary screen (AID 1119).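 Also: probe is the protein aXip251-270 applied at 1 µg/mL to compound-printed slides; binding of probe to printed compounds measured as 667 nm fluorescence plus signal to noise.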 The conditions noted are these: small-molecule microarray; higher = more signal, called active from +8 up or from −8 down unless noted.
Test [2] in a line: probe aNOTCH3 binding on compound microarray – biochemical, small-molecule microarray, 635/667 nm fluorescence, primary screen (AID 1120).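 Also: probe is a biotin-tagged antibody raised against NOTCH3 rather than NOTCH3 protein; score merges spot fluorescence near 667 nm with spot signal to noise.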 The conditions noted are these: higher = more signal; small-molecule microarray, probe aNOTCH3, fluorescence unless noted.
Test [3] can be described thus: probe aNOTCH2 binding on compound microarray – biochemical, small-molecule microarray, 635/667 nm fluorescence, primary screen (AID 1121).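 Also: score merges feature fluorescence read at 667 nm with its signal to noise.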 The conditions noted are these: higher = more signal; small-molecule microarray, probe aNOTCH2, fluorescence unless noted.
Test [4] deals with Carbonic anhydrase 2 (Homo sapiens) (UniProt P00918). In words: compounds binding carbonic anhydrase 2 – biochemical, small-molecule microarray, Alexa647-labelled CAII, profiling panel (AID 1122). The settings on record: CAII-A647 binding fluorescence, higher = more signal.
Test [5] in a line: COS7 lysate on small-molecule microarray, probe aHis, 635 nm (AID 1123).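 Also: z-score combines 667nm fluorescence intensity with signal-to-noise per printed compound spot.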 The conditions noted are these: higher = more signal; small-molecule microarray, COS7 cell lysate, probe aHis, fluorescence unless noted.
Test [6] is described as follows: probe aLAP1 signal on lysate-treated microarray – cell lysate, small-molecule microarray, COS7 lysate, primary screen (AID 1124).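 Also: lysate comes from COS7 cells expressing LAP1 and is applied at 0.3 µg/mL; score merges spot fluorescence near 667 nm with signal-to-noise over triplicate slides.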 The settings on record: higher = more signal; small-molecule microarray, COS7 cell lysate, probe aLAP1, fluorescence unless noted.
The test system of the next test is Sam68 (KHDRBS1). In words: compounds binding KHDRBS1 protein – biochemical, small-molecule microarray, 635 nm fluorescence, primary screen (AID 1125).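 Also: score merges 667 nm channel intensity with signal to noise over triplicate slides.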 The settings on record: higher = more signal.
Test [7] has as its system Chordin-like protein 2 (CHRDL2). In words: compounds binding chordin-like 2 – biochemical, small-molecule microarray, 635 nm fluorescence, primary screen (AID 1126).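 Also: printed compound slides probed with Chrdl2 protein at 4 µg/mL for 1 h at 4 C; score merges 667 nm emission intensity with signal to noise over three replicate slides.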 The settings on record: fluorescence 635 nm, higher = more signal.
Test [8] addresses Concanavalin-A (Canavalia ensiformis) (UniProt P02866). In words: compounds binding concanavalin A lectin – biochemical, small-molecule microarray, Alexa647 label, 635 nm, artefact control for SMM control protein annotation, primary screen (AID 1127).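 Also: z combines 667 nm emission intensity with signal-to-noise across three replicate slides.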 The conditions noted are these: ConA-A647 binding fluorescence, higher = more signal.
Test [9] can be described thus: compounds binding Alexa647 anti-His antibody – biochemical, small-molecule microarray, 635 nm fluorescence, artefact control for SMM control protein annotation, primary screen (AID 1128).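 Also: score merges feature fluorescence with signal-to-noise for each printed compound spot.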 The conditions noted are these: higher = more signal.
Test [10] concerns Human papillomavirus type 1a E7 protein (residues 1-88). In words: HPV1a E7 small-molecule binders, primary screen, biochemical, small-molecule microarray, residues 1-88, 635 nm (AID 1129). The settings on record: small-molecule microarray binding, fluorescence 635 nm; higher = more signal.
In test [11] the target is Focal adhesion kinase 1 (Homo sapiens) (UniProt Q05397). In words: PTK2 protein binding on printed compound slides – biochemical, small-molecule microarray, 635/667 nm fluorescence, BSA, DTT, primary screen (AID 1130).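 Also: composite of spot emission at 667 nm and signal to noise over triplicate slides.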 The conditions noted are these: 635 nm fluorescence, higher = more signal.
Sequence of Focal adhesion kinase 1 (Homo sapiens) (Q05397 whole entry, looked up): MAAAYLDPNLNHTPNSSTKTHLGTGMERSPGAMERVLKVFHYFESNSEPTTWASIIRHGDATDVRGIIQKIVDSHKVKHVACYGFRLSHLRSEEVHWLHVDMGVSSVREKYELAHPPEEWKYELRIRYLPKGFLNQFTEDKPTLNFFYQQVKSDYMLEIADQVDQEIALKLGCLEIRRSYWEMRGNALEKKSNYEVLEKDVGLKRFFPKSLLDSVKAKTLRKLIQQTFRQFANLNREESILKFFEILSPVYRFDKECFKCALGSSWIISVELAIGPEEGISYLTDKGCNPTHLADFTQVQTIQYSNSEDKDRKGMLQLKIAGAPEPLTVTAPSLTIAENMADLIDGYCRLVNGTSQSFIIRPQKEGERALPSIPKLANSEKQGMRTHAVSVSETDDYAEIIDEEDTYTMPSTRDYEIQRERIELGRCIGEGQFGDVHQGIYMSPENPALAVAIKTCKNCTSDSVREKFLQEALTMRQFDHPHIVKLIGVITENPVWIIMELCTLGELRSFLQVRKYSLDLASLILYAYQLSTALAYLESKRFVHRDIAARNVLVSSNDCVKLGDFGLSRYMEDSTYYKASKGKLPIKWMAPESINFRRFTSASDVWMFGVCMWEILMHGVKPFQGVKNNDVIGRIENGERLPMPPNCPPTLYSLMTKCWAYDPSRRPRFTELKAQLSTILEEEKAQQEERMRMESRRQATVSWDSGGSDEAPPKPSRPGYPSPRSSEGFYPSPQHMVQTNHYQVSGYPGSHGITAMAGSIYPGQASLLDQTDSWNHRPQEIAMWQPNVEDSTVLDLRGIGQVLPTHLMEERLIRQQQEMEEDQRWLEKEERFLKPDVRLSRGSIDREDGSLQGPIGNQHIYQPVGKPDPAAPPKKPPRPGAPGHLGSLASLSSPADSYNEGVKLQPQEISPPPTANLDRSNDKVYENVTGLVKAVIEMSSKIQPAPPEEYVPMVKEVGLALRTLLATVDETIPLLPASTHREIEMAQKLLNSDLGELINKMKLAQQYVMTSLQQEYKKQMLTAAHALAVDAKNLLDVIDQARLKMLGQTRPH
Test [12] relates to Fibrinogen (Alexa647-labelled). In words: Alexa647-fibrinogen binding to printed small molecules – biochemical, small-molecule microarray, 635/667 nm fluorescence, artefact control for SMM control-protein annotation, profiling panel (AID 1131).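 Also: z-score merges 667 nm fluorescence with per-spot signal-to-noise over triplicate slides.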 The conditions noted are these: fibrinogen-A647 binding fluorescence, higher = more signal.
Test [13] has as its target Follistatin (Homo sapiens) (UniProt P19883). In words: FST protein binding to printed compounds – biochemical, small-molecule microarray, 635/667 nm fluorescence, primary screen (AID 1132). The settings on record: 635 nm fluorescence, higher = more signal.
Test [14] addresses Fibroblast growth factor 2 (Homo sapiens) (UniProt P09038). The test can be described thus: basic fibroblast growth factor binding to printed compounds – biochemical, small-molecule microarray, 635/667 nm fluorescence, primary screen (AID 1133). The settings on record: FGF2, fluorescence 635/667, higher = more signal.
A short description of test [15]: JC-1 mitochondrial potential readout, lung cancer cells – cell-based, A549, JC-1 fluorescence, basal, 24 h, 100 nL, profiling panel (AID 1138).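 Also: A549 lung adenocarcinoma cells under basal conditions with no added stimulus; test concentration not given here.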 The conditions noted are these: higher = more signal.
For another test, the system named is Lefty1. In words: Lefty1 protein binding to printed compounds – biochemical, small-molecule microarray, 635/667 nm fluorescence, primary screen (AID 1139). The settings on record: fluorescence 635/667, higher = more signal.
Test [16] has as its system wheat germ agglutinin (Triticum aestivum), Alexa647-labelled. The test can be described thus: Alexa647-WGA lectin binding to printed small molecules – biochemical, small-molecule microarray, 635/667 nm fluorescence, artefact control for SMM control-protein annotation, profiling panel (AID 1140).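 Also: score merges 667 nm feature emission with signal to noise over triplicate slides.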 The settings on record: WGA-A647 binding, 635 nm fluorescence, higher = more signal.

Test [17] has as its target Luciferin 4-monooxygenase (Photinus pyralis) (UniProt P08659). The test can be described thus: inhibition of purified Photinus pyralis luciferase – biochemical, luminescence, purified enzyme, 2006 set, primary screen (AID 1141).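 Also: cell-free assay with purified firefly luciferase at 100 ng per well in PBS; test concentration not given here.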 The settings on record: purified firefly luciferase, SteadyGlo luminescence, 30 min; higher = more signal, called active from +8 up or from −8 down unless noted.

Activity calls are given as the source filed them.

Sequence of Fibroblast growth factor 2 (Homo sapiens) (P09038 whole entry, looked up): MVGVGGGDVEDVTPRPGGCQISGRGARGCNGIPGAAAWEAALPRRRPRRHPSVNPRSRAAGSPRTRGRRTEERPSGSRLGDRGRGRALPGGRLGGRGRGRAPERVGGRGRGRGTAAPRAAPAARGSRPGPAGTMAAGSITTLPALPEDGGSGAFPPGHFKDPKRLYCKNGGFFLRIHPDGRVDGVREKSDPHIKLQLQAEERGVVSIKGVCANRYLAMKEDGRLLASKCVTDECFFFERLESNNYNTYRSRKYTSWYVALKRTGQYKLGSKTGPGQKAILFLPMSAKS
Sequence of Albumin (Bos taurus) (P02769 whole entry, looked up): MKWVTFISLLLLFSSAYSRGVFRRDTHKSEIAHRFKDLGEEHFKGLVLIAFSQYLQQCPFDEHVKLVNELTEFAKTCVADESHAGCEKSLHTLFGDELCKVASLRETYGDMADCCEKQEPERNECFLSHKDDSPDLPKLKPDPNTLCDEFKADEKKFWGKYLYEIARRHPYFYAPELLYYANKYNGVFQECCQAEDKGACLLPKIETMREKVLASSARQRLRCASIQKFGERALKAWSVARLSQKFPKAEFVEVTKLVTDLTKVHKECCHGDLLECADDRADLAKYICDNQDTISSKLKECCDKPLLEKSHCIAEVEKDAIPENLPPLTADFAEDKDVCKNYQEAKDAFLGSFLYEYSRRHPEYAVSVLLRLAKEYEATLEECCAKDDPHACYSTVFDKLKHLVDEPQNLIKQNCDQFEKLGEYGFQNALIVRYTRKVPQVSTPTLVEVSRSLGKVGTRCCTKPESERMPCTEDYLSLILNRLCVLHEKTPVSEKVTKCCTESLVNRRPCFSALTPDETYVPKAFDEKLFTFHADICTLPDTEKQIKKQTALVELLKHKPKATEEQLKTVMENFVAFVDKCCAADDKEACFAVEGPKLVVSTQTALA
Sequence of Follistatin (Homo sapiens) (P19883 whole entry, looked up): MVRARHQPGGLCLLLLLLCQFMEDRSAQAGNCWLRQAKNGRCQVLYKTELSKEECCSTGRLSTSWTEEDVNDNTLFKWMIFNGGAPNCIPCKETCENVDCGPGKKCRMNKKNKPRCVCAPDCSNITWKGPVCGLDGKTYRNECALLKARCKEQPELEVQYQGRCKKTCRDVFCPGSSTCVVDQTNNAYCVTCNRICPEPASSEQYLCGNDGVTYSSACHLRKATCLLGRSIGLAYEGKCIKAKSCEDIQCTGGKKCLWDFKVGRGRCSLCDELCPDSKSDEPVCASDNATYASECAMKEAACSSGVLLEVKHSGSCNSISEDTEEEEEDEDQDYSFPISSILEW
Sequence of Luciferin 4-monooxygenase (Photinus pyralis) (P08659 whole entry, looked up): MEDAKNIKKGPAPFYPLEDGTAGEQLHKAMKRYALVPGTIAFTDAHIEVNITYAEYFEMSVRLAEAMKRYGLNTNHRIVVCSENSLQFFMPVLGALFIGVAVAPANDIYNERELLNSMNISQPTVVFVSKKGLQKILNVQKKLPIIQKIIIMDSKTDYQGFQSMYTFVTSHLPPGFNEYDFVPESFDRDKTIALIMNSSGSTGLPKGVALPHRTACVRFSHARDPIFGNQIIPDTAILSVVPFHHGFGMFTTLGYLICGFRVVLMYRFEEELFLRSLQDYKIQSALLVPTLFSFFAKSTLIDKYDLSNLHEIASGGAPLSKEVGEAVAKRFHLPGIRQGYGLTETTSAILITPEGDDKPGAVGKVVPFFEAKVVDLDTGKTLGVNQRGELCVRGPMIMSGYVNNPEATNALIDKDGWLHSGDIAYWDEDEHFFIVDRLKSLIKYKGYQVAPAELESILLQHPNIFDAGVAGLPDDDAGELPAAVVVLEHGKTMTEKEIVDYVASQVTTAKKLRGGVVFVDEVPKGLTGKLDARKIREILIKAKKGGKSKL
Sequence of Concanavalin-A (Canavalia ensiformis) (P02866 whole entry, looked up): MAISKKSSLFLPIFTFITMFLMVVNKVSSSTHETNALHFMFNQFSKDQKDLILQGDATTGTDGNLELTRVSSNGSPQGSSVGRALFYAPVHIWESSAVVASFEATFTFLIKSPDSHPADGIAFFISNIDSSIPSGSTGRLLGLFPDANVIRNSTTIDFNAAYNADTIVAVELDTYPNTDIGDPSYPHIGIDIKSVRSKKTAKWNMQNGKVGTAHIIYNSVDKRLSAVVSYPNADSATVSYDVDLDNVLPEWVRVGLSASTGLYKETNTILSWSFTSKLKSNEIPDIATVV

Regarding `C[C@H]1O[C@H]2C3=C(C(=O)[C@@H]4O[C@@H]4[C@@H]3O)[C@@H]1[C@@H]1[C@@H](C)OC=C3[C@@H](O)[C@H]4O[C@H]4C(=O)[C@]312`, the composite z-score is 0.664 in the test with Albumin (Bos taurus); -0.0947 in [2]; -0.125 in test [3]; 0.26 in test [4]; -0.393 in [5]; -0.494 in test [6]. Further, the composite z-score with Sam68 (KHDRBS1) was -1.77; in test [7], -0.0769; in test [8], -1.83; in test [9], -0.652; in test [10], -0.539; in test [11], -0.27. Moreover, the composite z-score in test [12] was -0.727; in test [13] it was -0.72; in test [14], -0.0771; in the test on Lefty1 it was -0.235; in test [16] it was 0.202. For the same molecule, the composite Z-score in test [1] was 0.19 (inactive). Moreover, the z-score in test [15] was 0.344; in test [17], -1.61 (inactive).
Turning to `CCCC[C@@H]1C[C@H]1[C@@H](NP(=O)(c1ccccc1)c1ccccc1)c1ccc(Cl)cc1`, the composite z-score with Albumin (Bos taurus) was 0.708; in test [2] it was 0.092; in test [3] it was -0.0684; in test [4], 0.307; in test [5], 0.807; in [6], -0.162. The composite z-score in the test on Sam68 (KHDRBS1) was -0.331; in [7], -0.226; in test [8] it was 0.302; in [9], 1.23; in [10], -0.212; in [11], 0.343. Further, the composite z-score in test [12] is -0.741; in [13] it was -1.38; in test [14] it was -0.748; with Lefty1, -1.83; in test [16] it was 0.319. Also, in [1], the composite Z-score is 0.198 (inactive). Besides, the z-score was 0.179 in test [15] and 0.183 (inactive) in test [17].
Regarding `C[C@@H]1Cc2c(cnc3c2CN(C)CC3)CO1`, the composite z-score with Albumin (Bos taurus) was -0.537; in [2], -0.0902; in [3], -0.111; in test [4], -0.0903; in test [5], 0.233; in [6], -0.268. Besides, the composite z-score in the test with Sam68 (KHDRBS1) was -0.512; in test [7], 0.975; in test [8], -1.28; in [9], -0.528; in [10], -0.336; in test [11], 0.391. Also, the composite z-score in test [12] was -0.383; in test [13], 0.783; in test [14], 0.664; in the test with Lefty1, 1.27; in [16], -0.23. The composite Z-score in [1] is 0.266 (inactive). The z-score in test [15] was 0.0621; in test [17] it was -0.345 (inactive).
Turning to `c1ccc(-c2cc3c(nc2-c2ccccc2)CCNC3)cc1`, the composite z-score with Albumin (Bos taurus) is 0.525; in [2] it was 0.103; in test [3], -0.131; in test [4], -0.301; in test [5] it was -0.323; in test [6], -0.171. Also, the composite z-score with Sam68 (KHDRBS1) was -0.653; in test [7] it was 0.12; in test [8], -0.269; in test [9] it was -0.0778; in [10] it was -0.716; in test [11] it was -0.0306. In addition, the composite z-score was 0.357 in test [12]; -0.444 in test [13]; 0.0533 in test [14]; 0.0391 in the test with Lefty1; 0.326 in test [16]. Besides, the composite Z-score in test [1] was -0.369 (inactive). Besides, the z-score in test [15] is 0.631; in [17] it was -0.13 (inactive).
With `CCOC(=O)[C@H]1CC=C2C(=O)Oc3ccccc3[C@@H]21`, the composite z-score in the test with Albumin (Bos taurus) was 0.445; in test [2], -0.126; in [3] it was -0.162; in test [4], 0.568; in test [5] it was 0.468; in test [6], 1.3. Also, the composite z-score is -0.491 in the test on Sam68 (KHDRBS1); -0.94 in test [7]; 0.122 in [8]; 2.35 in test [9]; -0.268 in test [10]; 0.374 in test [11]. Further, the composite z-score was -0.192 in [12]; -0.628 in [13]; -0.903 in [14]; -0.54 in the test on Lefty1; -0.351 in test [16]. Moreover, in test [1], the composite Z-score is -0.123 (inactive). Further, the z-score in test [15] was -0.955; in test [17], 1.32 (inactive).
